# Measurements from the supplement of paper PMC8728848.
# About 410 targets per protein were measured; listed, in parts, are those with the strongest signals and a random draw of the rest.
# B1: SRA-1 (Homo sapiens), P21757 (protein)
# chain: MEQWDHFHNQQEDTDSCSESVKFDARSMTALLPPNPKNSPSLQEKLKSFKAALIALYLLVFAVLIPLIGIVAAQLLKWETKNCSVSSTNANDITQSLTGKGNDSEEEMRFQEVFMEHMSNMEKRIQHILDMEANLMDTEHFQNFSMTTDQRFNDILLQLSTLFSSVQGHGNAIDEISKSLISLNTTLLDLQLNIENLNGKIQENTFKQQEEISKLEERVYNVSAEIMAMKEEQVHLEQEIKGEVKVLNNITNDLRLKDWEHSQTLRNITLIQGPPGPPGEKGDRGPTGESGPRGFPGPIGPPGLKGDRGAIGFPGSRGLPGYAGRPGNSGPKGQKGEKGSGNTLTPFTKVRLVGGSGPHEGRVEILHSGQWGTICDDRWEVRVGQVVCRSLGYPGVQAVHKAAHFGQGTGPIWLNEVFCFGRESSIEECKIRQWGTRACSHSEDAGVTCTL
# Assays:
# Assay in all cases: glycan array binding signal (z-score within array); higher = stronger binding
# Details in all cases: glycan notation: IUPAC condensed, linker removed
# [1] = biological target: Fuc(a1-2)Gal(b1-3)GlcNAc(b1-3)[Gal(b1-4)GlcNAc(b1-6)]Gal(b1-4)Glc
# Procedure, shortened: (§1)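 Columns mapping to the same glycan were averaged after glycan names were converted to IUPAC-condensed notation. The data come from 3228 arrays in the Consortium for Functional Glycomics database, limited to those with an available protein sequence. Binding is reported as a within-array Z-score averaged across arrays of one protein sequence and across linkers.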
# [2] = biological target: Fuc(a1-2)Gal(b1-4)GlcNAc(b1-2)Man(a1-3)[Fuc(a1-2)Gal(b1-4)GlcNAc(b1-2)Man(a1-6)]Man(b1-4)GlcNAc(b1-4)[Fuc(a1-6)]GlcNAc
# Procedure, shortened: as §1
# [3] = biological target: Fuc(a1-2)Gal(b1-4)GlcNAc(b1-3)Gal(b1-4)GlcNAc(b1-2)Man(a1-3)[Fuc(a1-2)Gal(b1-4)GlcNAc(b1-3)Gal(b1-4)GlcNAc(b1-2)Man(a1-6)]Man(b1-4)GlcNAc(b1-4)GlcNAc
# Procedure, shortened: as §1
# [4] = biological target: Fuc(a1-2)Gal(b1-4)GlcNAc(b1-3)[Fuc(a1-2)Gal(b1-4)GlcNAc(b1-6)]GalNAc
# Procedure, shortened: as §1
# [5] = biological target: Fuc(a1-2)Gal(b1-4)[Fuc(a1-3)]GlcNAc(b1-3)[Neu5Ac(a2-6)Gal(b1-4)GlcNAc(b1-6)]Gal(b1-4)Glc
# Procedure, shortened: as §1
# [6] = biological target: Fuc(a1-2)[Gal(a1-3)]Gal(b1-3)GlcNAc(b1-3)GalNAc
# Procedure, shortened: as §1
# [7] = biological target: Fuc(a1-2)[GalNAc(a1-3)]Gal(b1-3)GalNAc(b1-3)Gal(a1-4)Gal(b1-4)Glc
# Procedure, shortened: as §1
# [8] = biological target: Fuc(a1-2)[GalNAc(a1-3)]Gal(b1-3)GlcNAc(b1-2)Man(a1-3)[Fuc(a1-2)[GalNAc(a1-3)]Gal(b1-3)GlcNAc(b1-2)Man(a1-6)]Man(b1-4)GlcNAc(b1-4)GlcNAc
# Procedure, shortened: as §1
# [9] = biological target: Fuc(a1-2)[GalNAc(a1-3)]Gal(b1-4)[Fuc(a1-3)]GlcNAc
# Procedure, shortened: as §1
# [10] = biological target: Fuc(a1-2)[GalNAc(a1-3)]Gal(b1-4)[Fuc(a1-3)]GlcNAc(b1-3)GalNAc
# Procedure, shortened: as §1
# [11] = biological target: Fuc(a1-3)[Gal(b1-4)]Glc6S
# Procedure, shortened: as §1
# [12] = biological target: Fuc(a1-3)[Gal(b1-4)]GlcNAc(b1-6)GalNAc
# Procedure, shortened: as §1
# [13] = biological target: Fuc(a1-3)[Gal(b1-4)]GlcNAc(b1-6)[Gal(b1-3)GlcNAc(b1-3)]Gal(b1-4)Glc
# Procedure, shortened: as §1
# [14] = biological target: Fuc(a1-3)[Gal3S(b1-4)]GlcNAc6S
# Procedure, shortened: as §1
# [15] = biological target: Fuc(a1-3)[GalNAc(b1-4)]GlcNAc
# Procedure, shortened: as §1
# [16] = biological target: Gal(a1-3)Gal(b1-4)GlcNAc
# Procedure, shortened: as §1
# [17] = biological target: Gal(a1-4)Gal(b1-4)Glc
# Procedure, shortened: as §1
# [18] = biological target: Gal(b1-3)GalNAc(a1-3)[Fuc(a1-2)]Gal(b1-4)GlcNAc
# Procedure, shortened: as §1
# [19] = biological target: Gal(b1-4)GlcNAc(b1-2)[Gal(b1-4)GlcNAc(b1-6)]Man(a1-6)[GlcNAc(b1-4)][Gal(b1-4)GlcNAc(b1-2)[Gal(b1-4)GlcNAc(b1-4)]Man(a1-3)]Man(b1-4)GlcNAc(b1-4)[Fuc(a1-6)]GlcNAc
# Procedure, shortened: as §1
# [20] = biological target: Gal(b1-4)GlcNAc(b1-3)Gal(b1-4)GlcNAc(b1-2)Man(a1-3)[Gal(b1-4)GlcNAc(b1-3)Gal(b1-4)GlcNAc(b1-2)Man(a1-6)]Man(b1-4)GlcNAc(b1-4)GlcNAc
# Procedure, shortened: as §1
# [21] = biological target: Gal(b1-4)GlcNAc(b1-3)Gal(b1-4)GlcNAc(b1-3)Gal(b1-4)GlcNAc
# Procedure, shortened: as §1
# [22] = biological target: Gal(b1-4)GlcNAc(b1-3)Gal(b1-4)GlcNAc(b1-6)[Gal(b1-3)]GalNAc
# Procedure, shortened: as §1
# [23] = biological target: Gal(b1-4)GlcNAc(b1-6)GalNAc
# Procedure, shortened: as §1
# [24] = biological target: Gal3S6S(b1-4)GlcNAc
# Procedure, shortened: as §1
# [25] = biological target: GalNAc(b1-3)Gal(a1-4)Gal(b1-4)GlcNAc
# Procedure, shortened: as §1
# [26] = biological target: GalNAc(b1-4)GlcNAc
# Procedure, shortened: as §1
# [27] = biological target: Glc(a1-6)Glc(a1-6)Glc(a1-6)Glc
# Procedure, shortened: as §1
# [28] = biological target: GlcNAc(a1-4)Gal(b1-4)GlcNAc
# Procedure, shortened: as §1
# [29] = biological target: GlcNAc(b1-2)[GlcNAc(b1-4)]Man(a1-3)[GlcNAc(b1-4)][GlcNAc(b1-2)[GlcNAc(b1-6)]Man(a1-6)]Man(b1-4)GlcNAc(b1-4)[Fuc(a1-6)]GlcNAc
# Procedure, shortened: as §1
# [30] = biological target: GlcNAc(b1-2)[GlcNAc(b1-6)]Man(a1-6)[GlcNAc(b1-2)Man(a1-3)]Man(b1-4)GlcNAc(b1-4)[Fuc(a1-6)]GlcNAc
# Procedure, shortened: as §1
binder,measurement,setting,value
B1,glycan array binding signal (z-score),[1],-0.462
same,glycan array binding signal (z-score),[2],-0.606
same,glycan array binding signal (z-score),[3],0.064
same,glycan array binding signal (z-score),[4],1.17
same,glycan array binding signal (z-score),[5],0.274
same,glycan array binding signal (z-score),[6],-0.365
same,glycan array binding signal (z-score),[7],-0.415
same,glycan array binding signal (z-score),[8],0.613
same,glycan array binding signal (z-score),[9],1.28
same,glycan array binding signal (z-score),[10],21.8
same,glycan array binding signal (z-score),[11],1.43
same,glycan array binding signal (z-score),[12],-0.092
same,glycan array binding signal (z-score),[13],-0.456
same,glycan array binding signal (z-score),[14],0.048
same,glycan array binding signal (z-score),[15],1
same,glycan array binding signal (z-score),[16],-0.529
same,glycan array binding signal (z-score),[17],4.58
same,glycan array binding signal (z-score),[18],0.047
same,glycan array binding signal (z-score),[19],-0.205
same,glycan array binding signal (z-score),[20],0.208
same,glycan array binding signal (z-score),[21],-0.32
same,glycan array binding signal (z-score),[22],-0.129
same,glycan array binding signal (z-score),[23],0.967
same,glycan array binding signal (z-score),[24],0.399
same,glycan array binding signal (z-score),[25],1.15
same,glycan array binding signal (z-score),[26],1.24
same,glycan array binding signal (z-score),[27],0.295
same,glycan array binding signal (z-score),[28],-0.118
same,glycan array binding signal (z-score),[29],-0.311
same,glycan array binding signal (z-score),[30],0.625
